In the supplement of paper PMC11732987, “Enantioselective OTUD7B fragment discovery through chemoproteomics screening and high-throughput optimisation” (Communications Chemistry, 2025):

Columns and labels:
Assay in all cases: log2 ratio of Biotin-Ahx-Ub-VS probe labelling (fragment/DMSO); higher = less target engagement (more negative = stronger competition), active = hit call of the paper (q ≤ 0.05, log2 ratio ≤ -1)
Details in all cases: compound concentration: 200 uM; treatment time: 3 h
ALG13 = target: T1, ALG13 (UniProt Q9NP73)
T1 sequence (whole entry): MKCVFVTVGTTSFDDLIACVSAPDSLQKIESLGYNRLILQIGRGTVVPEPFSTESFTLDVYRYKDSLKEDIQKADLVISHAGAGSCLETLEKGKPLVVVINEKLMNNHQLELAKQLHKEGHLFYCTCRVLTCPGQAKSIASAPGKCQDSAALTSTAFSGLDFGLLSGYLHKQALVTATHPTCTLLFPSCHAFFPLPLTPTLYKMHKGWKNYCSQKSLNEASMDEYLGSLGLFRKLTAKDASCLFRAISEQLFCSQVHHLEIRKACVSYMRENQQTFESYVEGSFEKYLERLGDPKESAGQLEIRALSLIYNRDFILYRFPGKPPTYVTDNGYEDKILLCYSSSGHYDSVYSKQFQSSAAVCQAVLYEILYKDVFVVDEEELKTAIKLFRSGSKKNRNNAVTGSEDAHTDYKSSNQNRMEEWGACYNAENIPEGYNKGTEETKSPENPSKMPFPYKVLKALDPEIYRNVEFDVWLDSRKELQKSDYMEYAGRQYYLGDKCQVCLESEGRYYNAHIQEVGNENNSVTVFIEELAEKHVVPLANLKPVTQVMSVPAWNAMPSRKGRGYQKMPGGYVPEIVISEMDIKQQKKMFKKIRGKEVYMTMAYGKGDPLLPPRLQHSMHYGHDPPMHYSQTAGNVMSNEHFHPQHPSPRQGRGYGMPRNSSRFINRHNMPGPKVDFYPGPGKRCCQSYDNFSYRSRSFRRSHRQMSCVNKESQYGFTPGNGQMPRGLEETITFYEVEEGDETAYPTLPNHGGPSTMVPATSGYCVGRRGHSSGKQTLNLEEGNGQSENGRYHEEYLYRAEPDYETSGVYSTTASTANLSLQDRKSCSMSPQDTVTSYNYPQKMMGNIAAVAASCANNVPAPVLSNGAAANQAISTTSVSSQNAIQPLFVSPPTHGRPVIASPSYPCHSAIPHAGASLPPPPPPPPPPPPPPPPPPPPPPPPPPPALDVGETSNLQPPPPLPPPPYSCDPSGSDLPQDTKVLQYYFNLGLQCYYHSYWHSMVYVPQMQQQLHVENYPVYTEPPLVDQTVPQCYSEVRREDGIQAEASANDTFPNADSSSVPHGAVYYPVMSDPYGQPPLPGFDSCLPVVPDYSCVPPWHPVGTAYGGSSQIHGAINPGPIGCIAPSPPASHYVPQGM
In short: (§1)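 Each value is an average log2 ratio of fragment to vehicle, tested by unpaired t-test. The underlying Spectronaut label-free quantities were global-median-normalised, and only proteins with ≥2 unique peptides were included. Triplicate HEK293T lysate samples (495 µg) were exposed to fragment at 200 µM or vehicle for 3 h, then to Biotin-Ahx-Ub-VS at 0.5 µM final for 1 h, before NeutrAvidin enrichment of labelled DUBs, LysC and trypsin digestion, and diaPASEF LC-MS/MS.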

ATXN3 = ATXN3 (UniProt P54252)
In short: as §1

BAP1 = target: T2, BAP1 (UniProt Q92560)
T2 sequence (whole entry): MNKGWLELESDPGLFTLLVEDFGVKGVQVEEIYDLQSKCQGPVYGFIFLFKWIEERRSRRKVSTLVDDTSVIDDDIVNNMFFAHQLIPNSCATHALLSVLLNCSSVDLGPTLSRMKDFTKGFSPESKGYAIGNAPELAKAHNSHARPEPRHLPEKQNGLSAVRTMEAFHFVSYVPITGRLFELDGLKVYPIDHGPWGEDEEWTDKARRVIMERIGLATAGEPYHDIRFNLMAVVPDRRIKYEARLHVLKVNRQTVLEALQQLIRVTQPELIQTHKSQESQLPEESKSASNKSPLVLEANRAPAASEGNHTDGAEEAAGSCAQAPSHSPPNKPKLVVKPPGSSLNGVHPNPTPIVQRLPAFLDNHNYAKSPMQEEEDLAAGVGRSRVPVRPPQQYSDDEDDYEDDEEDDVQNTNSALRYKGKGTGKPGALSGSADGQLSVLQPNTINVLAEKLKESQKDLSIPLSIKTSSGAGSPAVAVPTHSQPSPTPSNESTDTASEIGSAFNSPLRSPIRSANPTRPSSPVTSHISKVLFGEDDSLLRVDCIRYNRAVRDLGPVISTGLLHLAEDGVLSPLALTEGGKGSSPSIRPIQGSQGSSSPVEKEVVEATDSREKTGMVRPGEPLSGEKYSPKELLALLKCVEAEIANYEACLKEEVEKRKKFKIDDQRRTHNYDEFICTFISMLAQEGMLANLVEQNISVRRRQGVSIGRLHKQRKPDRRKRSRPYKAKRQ
In short: as §1

EIF3F = EIF3F (UniProt O00303)
In short: as §1

EIF3H = EIF3H (UniProt O15372)
In short: as §1

FAM105A = target: T3, FAM105A (UniProt Q9NUU6)
T3 sequence (whole entry): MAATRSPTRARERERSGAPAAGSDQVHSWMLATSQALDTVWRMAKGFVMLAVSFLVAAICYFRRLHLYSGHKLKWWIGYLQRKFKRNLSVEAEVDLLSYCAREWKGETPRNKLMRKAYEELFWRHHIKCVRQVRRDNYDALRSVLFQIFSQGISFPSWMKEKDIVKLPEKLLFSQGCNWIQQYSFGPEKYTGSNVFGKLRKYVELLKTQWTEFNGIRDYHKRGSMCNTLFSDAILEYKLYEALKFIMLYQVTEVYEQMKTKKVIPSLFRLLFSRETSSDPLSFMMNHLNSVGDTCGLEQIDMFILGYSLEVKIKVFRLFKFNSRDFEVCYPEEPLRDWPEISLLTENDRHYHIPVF
In short: as §1

OTUB1 = OTUB1 (UniProt Q96FW1)
In short: as §1

OTUD4 = target: T4, OTUD4 (UniProt Q01804)
T4 sequence (whole entry): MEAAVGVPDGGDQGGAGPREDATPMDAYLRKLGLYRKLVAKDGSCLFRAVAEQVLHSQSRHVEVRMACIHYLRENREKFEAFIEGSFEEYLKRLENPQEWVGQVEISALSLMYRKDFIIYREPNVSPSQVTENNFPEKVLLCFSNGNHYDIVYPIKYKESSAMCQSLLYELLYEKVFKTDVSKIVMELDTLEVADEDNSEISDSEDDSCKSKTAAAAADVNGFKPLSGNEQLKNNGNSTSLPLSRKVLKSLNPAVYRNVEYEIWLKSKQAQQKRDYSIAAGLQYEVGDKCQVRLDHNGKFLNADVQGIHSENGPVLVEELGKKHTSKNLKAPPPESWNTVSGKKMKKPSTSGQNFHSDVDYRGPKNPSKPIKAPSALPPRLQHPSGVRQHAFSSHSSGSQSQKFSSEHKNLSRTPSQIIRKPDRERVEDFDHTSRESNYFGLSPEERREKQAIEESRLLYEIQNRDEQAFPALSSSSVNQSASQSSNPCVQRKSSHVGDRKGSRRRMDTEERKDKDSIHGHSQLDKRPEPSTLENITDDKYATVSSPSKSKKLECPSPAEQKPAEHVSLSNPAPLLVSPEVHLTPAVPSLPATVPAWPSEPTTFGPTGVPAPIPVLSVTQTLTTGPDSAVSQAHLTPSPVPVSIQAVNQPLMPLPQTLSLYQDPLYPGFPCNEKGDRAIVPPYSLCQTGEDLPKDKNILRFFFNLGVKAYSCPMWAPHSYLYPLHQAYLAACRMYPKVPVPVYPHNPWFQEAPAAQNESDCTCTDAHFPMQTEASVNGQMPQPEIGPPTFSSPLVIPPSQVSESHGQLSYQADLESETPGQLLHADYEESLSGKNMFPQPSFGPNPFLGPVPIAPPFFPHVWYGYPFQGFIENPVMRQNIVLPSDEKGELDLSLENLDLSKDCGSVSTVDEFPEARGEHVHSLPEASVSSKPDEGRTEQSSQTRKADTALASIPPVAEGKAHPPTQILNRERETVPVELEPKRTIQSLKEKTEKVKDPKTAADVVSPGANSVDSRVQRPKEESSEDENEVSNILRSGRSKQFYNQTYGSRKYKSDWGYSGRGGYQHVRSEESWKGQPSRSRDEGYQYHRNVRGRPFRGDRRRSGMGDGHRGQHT
In short: as §1

OTUD5 = target: T5, OTUD5 (UniProt Q96G74)
T5 sequence (whole entry): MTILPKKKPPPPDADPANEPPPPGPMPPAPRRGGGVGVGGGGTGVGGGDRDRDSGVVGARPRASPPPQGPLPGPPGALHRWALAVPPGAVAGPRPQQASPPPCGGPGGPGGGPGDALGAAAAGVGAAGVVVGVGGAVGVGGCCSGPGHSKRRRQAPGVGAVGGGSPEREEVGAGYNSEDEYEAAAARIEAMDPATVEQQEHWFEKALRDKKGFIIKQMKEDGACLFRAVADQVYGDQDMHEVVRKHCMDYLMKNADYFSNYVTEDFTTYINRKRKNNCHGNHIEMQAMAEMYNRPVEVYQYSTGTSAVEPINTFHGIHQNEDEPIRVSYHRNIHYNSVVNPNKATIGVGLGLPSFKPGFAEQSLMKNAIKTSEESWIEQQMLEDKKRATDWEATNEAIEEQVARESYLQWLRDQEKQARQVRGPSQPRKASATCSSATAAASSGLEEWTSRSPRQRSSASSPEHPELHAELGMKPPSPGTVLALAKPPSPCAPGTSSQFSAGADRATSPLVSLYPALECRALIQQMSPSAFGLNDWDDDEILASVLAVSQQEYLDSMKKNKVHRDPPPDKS
In short: as §1

Measured: log2 ratio of Biotin-Ahx-Ub-VS probe labelling

EIF3H, sequence (O15372 whole entry): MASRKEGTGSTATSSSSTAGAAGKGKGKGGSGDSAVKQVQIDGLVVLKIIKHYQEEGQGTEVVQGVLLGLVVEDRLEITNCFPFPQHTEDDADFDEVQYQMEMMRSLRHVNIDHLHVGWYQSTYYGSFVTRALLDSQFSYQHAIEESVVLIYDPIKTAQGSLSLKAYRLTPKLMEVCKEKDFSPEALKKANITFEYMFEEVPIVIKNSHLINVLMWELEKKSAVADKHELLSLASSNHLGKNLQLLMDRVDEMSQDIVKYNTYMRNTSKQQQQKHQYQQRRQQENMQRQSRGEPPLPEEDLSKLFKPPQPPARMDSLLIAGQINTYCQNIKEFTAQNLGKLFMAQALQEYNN
EIF3F, sequence (O00303 whole entry): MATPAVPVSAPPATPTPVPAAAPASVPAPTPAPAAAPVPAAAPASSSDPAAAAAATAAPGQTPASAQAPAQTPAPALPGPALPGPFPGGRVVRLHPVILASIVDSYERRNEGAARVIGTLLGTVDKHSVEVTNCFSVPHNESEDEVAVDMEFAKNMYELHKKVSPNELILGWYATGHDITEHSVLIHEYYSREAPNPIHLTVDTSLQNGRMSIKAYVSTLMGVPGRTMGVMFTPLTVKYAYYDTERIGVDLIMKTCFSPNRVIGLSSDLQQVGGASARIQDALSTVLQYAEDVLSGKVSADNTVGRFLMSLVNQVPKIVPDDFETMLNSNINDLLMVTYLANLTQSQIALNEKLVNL
OTUB1, sequence (Q96FW1 whole entry): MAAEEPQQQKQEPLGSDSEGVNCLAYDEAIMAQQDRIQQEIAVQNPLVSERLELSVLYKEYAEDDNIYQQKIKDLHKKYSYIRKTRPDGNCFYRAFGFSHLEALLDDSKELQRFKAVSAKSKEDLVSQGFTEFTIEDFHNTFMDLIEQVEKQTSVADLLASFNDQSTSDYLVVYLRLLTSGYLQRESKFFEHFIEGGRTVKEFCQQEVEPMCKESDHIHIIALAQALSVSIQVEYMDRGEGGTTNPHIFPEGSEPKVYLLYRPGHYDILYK
ATXN3, sequence (P54252 whole entry): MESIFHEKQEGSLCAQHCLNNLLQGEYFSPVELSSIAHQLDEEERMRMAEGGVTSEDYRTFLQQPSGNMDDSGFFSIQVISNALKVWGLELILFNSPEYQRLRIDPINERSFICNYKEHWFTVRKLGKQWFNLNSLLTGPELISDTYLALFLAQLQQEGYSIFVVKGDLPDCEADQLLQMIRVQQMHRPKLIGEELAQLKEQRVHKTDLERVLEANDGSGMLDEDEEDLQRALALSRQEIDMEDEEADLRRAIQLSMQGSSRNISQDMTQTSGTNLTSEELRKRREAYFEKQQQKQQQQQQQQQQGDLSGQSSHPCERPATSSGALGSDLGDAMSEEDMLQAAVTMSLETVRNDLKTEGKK

O=C(CCl)NCCc1cccc2ccccc12
active: BAP1 -1.22
inactive: ALG13 -0.35 | ATXN3 0.214 | EIF3F 0.273 | EIF3H 0.236 | FAM105A 0.159 | OTUB1 0.162 | OTUD4 0.0626 | OTUD5 0.0474
